An excerpt weighted towards active compounds, which were near 2.3% of everything screened.
697 NFkB inh: lowers PMA/ionomycin-induced NF-kB signal in 697 B cells | AID 435022 | 330,000 compounds, 0.33% hits | 697 B-cell NF-kB luciferase reporter, 16 h | inhibition, % at 4 µM; in the data active means inhibition above about 35%
Shn3 inh set2: inhibitors of Schnurri-3 3'UTR reporter in osteoblasts | Clone20 osteoblast Shn3 3'UTR firefly luciferase, 24 h | inhibition, % at 12.5 µM | 360,000 compounds, 0.52% hits | AID 588674;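 active means mean inhibition of at least 75% with every replicate also reaching 75%; inconclusive means mean inhibition at least 75% but some replicate below; inactive means mean inhibition below 75%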;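 further: 0% = median of neutral control wells and 100% = pilot-screen positive control compound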
Jurkat NFkB inh: lowers PMA/ionomycin-induced NF-kB signal in Jurkat cells; 330,000 compounds, 0.53% hits; PMA/ionomycin-induced NF-kB luciferase reporter, luminescence; inhibition, % at 4 µM; in the data active means inhibition above about 50%
H9c2 TAG inh: inhibitors of triacylglycerol accumulation; H9c2 cells, Nile Red lipid (TAG) fluorescence; cells loaded with 200 µM oleic acid; inhibition, % at 12.5 µM; 230,000 compounds, 0.66% hits;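 active means pattern-corrected inhibition of lipid staining of at least 50% with the nuclear-stain viability signal not falling by more than 50%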;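 further: 0% = DMSO wells and 100% = triacsin C control wells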
Gli-Sufu antag: antagonists of Gli-Sufu signaling. Sufu-KO-LIGHT fibroblasts, Gli luciferase reporter luminescence. inhibition, % at 5 µM. 340,000 compounds, 0.74% hits;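 active means inhibition above about 55%, limit read from the data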;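 further: 0% = DMSO-treated cells and 100% = wells with medium but no cells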
aSyn 5UTR inh: 5' untranslated region of α-synuclein, MLPCN primary screen. alpha-synuclein 5'UTR reporter, inhibitor activity. inhibition, % (tested at 7.5 µM). 300,000 compounds, 0.82% hits. AID 1813; in the data active means inhibition above about 60%; inconclusive means no clear call, values can overlap the other calls;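 further: H4 neuroglioblastoma cells stably carrying SNCA 5'UTR luciferase fusion; 0% = DMSO wells and 100% = positive control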
Gli-Sufu confirm: confirmation of Gli-SUFU pathway antagonists; 2,500 compounds, 40% hits; inhibition, % at 5 µM; Sufu-KO-LIGHT cells, Gli luciferase reporter, luminescence; AID 602428; shares compounds with Gli-Sufu antag;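 active means mean inhibition at 5 µM reaching about 45%, limit read from the data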;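 further: plate controls were DMSO-treated cells for no effect and wells lacking cells for full effect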
SufuKO cytotox: cytotoxic in Gli-SUFU antagonist counter-screen | shares compounds with Gli-Sufu antag | Sufu-KO-LIGHT cells cytotoxicity, ATP luminescence | cytotoxicity, % at 5 µM | 2,500 compounds, 32% hits | AID 651994;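 active means mean cytotoxicity at 5 µM above about 25%, limit read from the data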;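 further: cells exposed to compound overnight for roughly 16 to 18 hours; plate controls were DMSO wells with cells for no effect and medium without cells for full effect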
Wnt3a cs: Wnt3a reporter inhibition counter-screen; shares compounds with Gli-Sufu antag; Wnt-LIGHT cells, Wnt3a-driven luciferase reporter, luminescence; inhibition, % at 6.25 µM; 2,500 compounds, 20% hits;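 active means mean inhibition above about 25%, limit read from the data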
H9c2 TAG conf: triacylglycerol accumulation inhibition, confirmation; inhibition, % at 12.5 µM; 990 compounds, 71% hits; H9c2 lipid accumulation, Nile Red fluorescence; cells loaded with 200 µM oleic acid; shares compounds with H9c2 TAG inh;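 active means mean inhibition across replicates of 40% or more; inactive means mean inhibition below 40%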;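 further: plate controls were DMSO only wells for no effect and Triacsin C treated wells for full effect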
Starred values were filed as active, the others as inactive; u = inconclusive; x = not tested or not shown.

SMILES	697 NFkB inh	Shn3 inh set2	Jurkat NFkB inh	H9c2 TAG inh	Gli-Sufu antag	aSyn 5UTR inh	Gli-Sufu confirm	SufuKO cytotox	Wnt3a cs	others
COc1ccc(-c2cc(-c3ccccc3)[n+](C)c(-c3ccccc3)c2)cc1	-8	15	42	-24	44	34	x	x	x
C[N+](C)(C)CCc1ccc(O)cc1	15	3	-4	x	1	23	x	x	x
O=[N+]([O-])c1ccccc1Cl	x	4	x	x	3	x	x	x	x
Nc1ccc(C2(c3ccc(N)cc3)CN3CCC2CC3)cc1	4	10	12	0	71*	9	17	-2	0
COc1ccc(CC2C(=O)NC(C)C(=O)N(C)C3C(=O)N(C)C(Cc4ccc(O)c(c4)Oc4ccc(cc4)C3O)C(=O)NC(C)C(=O)NC(C)C(=O)N2C)cc1 (stereo unspecified)	x	x	x	123	93*	x	96*	87*	105*
COC(=O)C1=C(c2ccc(OCc3ccccc3)cc2)C[C@@H]2CC[C@H]1N2C(=O)NCc1ccc(C(C)(C)C)cc1	x	u	x	70*	x	x	x	x	x	H9c2 TAG conf=75*
Cc1cccn2c(=O)c3c(nc12)N1CCCCCC1C1(C3)C(=O)N(C)C(=O)N(C)C1=O (stereo unspecified)	8	4	8	-15	0	7	x	x	x
Cc1cccc(OC(=O)N2CCOCC2)c1	7	-11	11	x	3	5	x	x	x
C[N+]1=C(/C=C/Nc2ccccc2)C(C)(C)c2ccccc21	-10	52	1	x	63*	-93	66*	26*	12
CN1CSC(=S)N(C)C1	-2	13	5	64*	-11	-3	x	x	x	H9c2 TAG conf=64*
COc1ccc(CC(=O)N(CCN(C)C)CC2CCCN(Cc3ccccc3F)C2)cc1 (stereo unspecified)	2	-8	-10	x	50	-15	29	11	-2
NC(N)=N/N=C/c1ccc(N2CCOCC2)cc1	8	8	49	6	12	-21	x	x	x
N#CC1=C(N)Oc2c(c(=O)sc3ccccc23)C1c1ccncc1 (stereo unspecified)	-13	1	-11	-2	x	9	x	x	x
Brc1ccc(-[n+]2c(-c3ccccc3)cc(-c3ccccc3)cc2-c2ccccc2)cc1	-37	90*	41	-22	56*	44	79*	8	6
C=C(C=O)CC1CC(O)[C@]2(C)OC3C[C@@H]4OC5C[C@]6(C)O[C@]7(C)CCC8OC9C[C@]%10(C)OC(/C(C)=C\CO)C(O)CC%10OC9CC(C)C8OC7CC6O[C@]5(C)C/C=C\C4OC3CC2O1 (stereo partly specified)	4	-4	-3	-5	-5	x	x	x	x
Cc1cc(NC(=O)COC(=O)c2c(C)nn(Cc3ccccc3Cl)c2Cl)no1	20	36	0	x	2	8	x	x	x
NNC(=O)c1ccc(Cl)cc1	11	-10	11	x	1	-9	x	x	x
COc1cc(C2c3cc4c(c(O)c3CC3COC(=O)C32)OCO4)cc(OC)c1OC (stereo unspecified)	x	-1	x	38	62*	x	57*	64*	-16
O=C(NC(=O)N1CCC2(CC1)OCCO2)c1ccc(Cl)cc1	14	3	0	0	65*	4	18	22	-7
COc1ccccc1N1CCN(Cc2ccccc2)CC1	-21	-5	-9	x	12	-10	x	x	x
CCOC(=O)C1(CCc2ccccc2)CCN(Cc2cccc3c2OCO3)CC1	-28	38	17	-17	48	-30	x	x	x
COc1ccccc1N1CCN(Cc2ccc(Br)s2)CC1	14	8	3	x	58*	14	13	5	-16
COc1ccc2[nH]c(C)c(CCNCc3cn(C)c4ccccc34)c2c1	-25	54	2	56*	38	x	x	x	x	H9c2 TAG conf=46*
ON1C2CCCCC2N(O)C1c1ccccc1F (stereo unspecified)	-8	6	0	1	6	4	x	x	x
CCOC(=O)C1(CCc2ccccc2)CCN(Cc2csc(C(C)=O)c2)CC1	-45	21	27	x	53	12	22	2	-46
SMILES	697 NFkB inh	Shn3 inh set2	Jurkat NFkB inh	H9c2 TAG inh	Gli-Sufu antag	aSyn 5UTR inh	Gli-Sufu confirm	SufuKO cytotox	Wnt3a cs	others
CN(C)Cc1c[nH]c2ccc([N+](=O)[O-])cc12	x	7	x	4	5	x	x	x	x
Cc1cc(OC(=O)N(C)C)nc(-c2ccc(C)c(Cl)c2)n1	22	26	-14	-11	-4	-11	x	x	x
CNP1(NC)=NC(C(F)(F)F)=NC(C(F)(F)F)=N1	-22	-32	-43	x	56*	0	11	6	-6
CCCCCCC(C)(C)c1ccc([C@@H]2C[C@H](O)CC[C@H]2CCCO)c(O)c1	-6	-10	7	106*	-2	x	x	x	x	H9c2 TAG conf=116*
C[C@H]1CCC[C@H](O)CCCCCc2cc(O)cc(O)c2C(=O)O1	9	-12	7	-2	3	-58	x	x	x
COc1ccc2c(c1)C(NC(C)=O)CCc1cc(OC)c(OC)c(OC)c1-2 (stereo unspecified)	x	10	x	45	50	x	50*	64*	3
Cc1cc(/C=C2\C(=O)NC(=O)N(c3ccc(Cl)cc3)C2=O)c(C)n1-c1sc2c(c1C#N)CCCC2	-8	22	-2	x	53	18	55*	47*	-39
Cc1ccc(-c2cc(-c3ccc(C)cc3)[n+](-c3ccc(C(=O)O)cc3)c(-c3ccc(C)cc3)c2)cc1	-37	2	-25	-52	-14	-16	x	x	x
COC1/C=C/C=C(\C)Cc2cc(O)c(Cl)c(c2)N(C)C(=O)CC(OC(=O)C(C)C)C2(C)OC2C(C)C2CC1(O)NC(=O)O2 (stereo unspecified)	x	-15	x	44	54	x	61*	58*	-5
COc1ccc(C2=CC(c3ccc4c(c3)OCO4)c3c(c4ccccc4oc3=O)O2)cc1OC (stereo unspecified)	x	26	x	61*	39	x	x	x	x	H9c2 TAG conf=60*
COc1ccccc1CN1CCCC(C(=O)c2ccccc2SC)C1 (stereo unspecified)	7	40	8	-11	12	u	x	x	x
CC1CCCCC12C(=O)NC(=O)NC2=O (stereo unspecified)	x	4	x	-3	-16	x	x	x	x
CC1CCOC(=O)C=CC=CC(=O)OC2CC3OC4C5OC5(C)C(O)CC4(COC(=O)C1O)C2(C)C31CO1 (stereo unspecified)	x	97*	x	113	91*	x	93*	77*	103*
CN1C(=O)C(=Cc2ccccc2Oc2ccc(Cl)cc2)C(=O)N(C)C1=O	11	2	1	-22	52	3	27	5	10
OCC1OC(n2cnc3cc(Cl)c(Cl)cc32)C(O)C1O (stereo unspecified)	x	-2	x	x	x	x	x	x	x

High-throughput results deposited in PubChem BioAssay by several laboratories.
